This is part of a sample that, as a whole, favours compounds with a hit. Of some 79,000 tested, about 15% had one in any assay. Calls of active or inactive are those of the source. Rule as the data show it: active = growth inhibition above about 70%; inactive = the rest.
Assay: NCI Yeast Anticancer Drug Screen. Data for the rad50 strain (AID 155);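 also: 0% = growth of vehicle-only cultures of the same strain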
Details: S. cerevisiae rad50 strain growth inhibition; at 5.0 µM (retest, dose inferred, filed as 0.5); hits give high values
Summary of the method: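 Yeast carrying a defined DNA repair defect were exposed to test compounds, and growth was compared with vehicle-treated controls to give percent inhibition.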

Row | Compound | growth inhibition
1 | O=C(c1ccccc1)c1cccc2ccccc12 | 5% (inactive)
2 | O=C1C(c2c[nH]c3ccccc23)=Nc2ccc(Br)cc21 | 19% (inactive)
3 | COc1cccc(CCCNC(=O)Cc2ccccc2CO)c1 | 12% (inactive)
4 | C/C(=N\NC(=S)N1CCN(C2CCCCC2)CC1)c1ccccn1 | -3% (inactive)
5 | CN(C)CCOC(=O)C1(CCC2CCCCC2)CCCCC1 | 0% (inactive)
6 | O=c1c(Cl)cc2nc3ccccc3sc-2c1Cl | 21% (inactive)
7 | COc1ccc2nc(NC(=O)Nc3c(Cl)cccc3Cl)sc2c1 | 13% (inactive)
8 | Cc1c[nH]c2nc(C)n(-c3ccccc3)c(=N)c12 | -1% (inactive)
9 | O=C(C1=NNC(c2ccccc2)C1C(=O)c1ccccc1)c1ccccc1 (stereo not given) | -1% (inactive)
10 | CCOC(=O)N1CCN(C=S)CC1 | -8% (inactive)
11 | COC(=O)N(C[C@@H]1C=CCCC1)c1ccccc1I | 29% (inactive)
12 | N=c1ccc2c(c1)[nH]c1c3ccccc3[nH]c3cccc2c31 | 81% (active)
13 | CC1(C)[C@H]2CC[C@]1(C)[C@H](OC(=O)NNC(=O)O[C@@H]1C[C@@H]3CC[C@@]1(C)C3(C)C)C2 | 33% (inactive)
14 | N#CC1(C#N)C(C#N)(C#N)C12CCCCCC2 | 38% (inactive)
15 | CCOP(=O)(OCC)OC1c2[nH]ccc2-c2cc(C(=O)OC)[nH]c2C1OC (stereo not given) | 3% (inactive)
16 | O=[N+]([O-])/C(=C\c1cccs1)c1ccccc1 | 90% (active)
17 | Cc1ccccc1NC(=O)C(=O)C(C#N)c1c(Cl)cccc1Cl (stereo not given) | -13% (inactive)
18 | O=C1c2c(F)c(F)c(F)c(F)c2SC2=NCCN12 | 2% (inactive)
19 | CCCC(C)OC(=O)Nc1cccc(Cl)c1 (stereo not given) | -15% (inactive)
20 | Nc1nc(SCc2ccccc2)c2ncn(CCCl)c2n1 | -3% (inactive)
21 | CCCCOC(=O)c1nc(N(CC2CCCCC2)C(=O)NC)sc1NC(=O)NC | -3% (inactive)

Same assay, conditions: S. cerevisiae rad50 strain growth inhibition; at 50.0 µM (retest, dose inferred, filed as 5.0); hits give high values

Row | Compound | growth inhibition
22 | COc1ccc(N=Cc2cc(Br)cc(Br)c2O)cc1.COc1ccc(N=Cc2cc(Br)cc(Br)c2O)cc1.[Co] | 75% (active)
23 | O=C(/C=C/C(=O)N1CCCC1)N1CCCC1 | 10% (inactive)
24 | O=S(c1ccccc1)c1c(Cl)c(Cl)nc(Cl)c1Cl (stereo not given) | 99% (active)
25 | CSc1nc(N)c2cnn(C3OC(CO)C(O)C3O)c2n1 (stereo not given) | 8% (inactive)
26 | COc1cccc(C=O)c1O | 75% (active)
27 | Cn1c(=O)c2c(ncn2CCCCOc2ccc3c(c2)[n+]([O-])nc(N)[n+]3[O-])n(C)c1=O | 38% (inactive)
28 | Cn1ncc2c(Nc3cccc(Cl)c3)nc(Nc3cccc(Cl)c3)nc21 | 97% (active)
29 | Cc1cc(C)n2nc(N)c(C#N)c2c1C#N | 1% (inactive)
30 | COc1ccc(C2c3cc4c(cc3OC(O)C2C)OCO4)cc1 (stereo not given) | 69% (inactive)
31 | Nc1ccccc1[S][Sn]([c]1ccccc1)([c]1ccccc1)[c]1ccccc1 | 98% (active)
32 | Cn1c(Sc2ccc(-c3cccnc3)n2C)ccc1-c1cccnc1 | 91% (active)
33 | Nc1nnc(-c2cc(=O)c3cc(Cl)ccc3o2)s1 | 13% (inactive)
34 | COc1ccc(CNc2nc3cc(C(F)(F)F)ccc3nc2C)cc1OC | 22% (inactive)
35 | CC(=O)OCC1CC2OC2CC1C (stereo not given) | 2% (inactive)
36 | CCCCN(CCCC)CC(O)c1cc(-c2ccc(Cl)cc2)nc2cc(C)ccc12 (stereo not given) | 97% (active)
37 | NC(=S)n1nc(-c2ccccc2)c(N=Nc2ccccc2Cl)c1-c1ccccc1 | 84% (active)
38 | CCCCCCCCCCCCN(CCO)CCO | 95% (active)
39 | CC(C)CCSc1ncnc2nc[nH]c12 | 6% (inactive)
40 | O=C(c1ccccc1)c1cccc2ccccc12 | 29% (inactive)
41 | O=C1C(c2c[nH]c3ccccc23)=Nc2ccc(Br)cc21 | 33% (inactive)

Row | Compound | growth inhibition
42 | COc1cccc(CCCNC(=O)Cc2ccccc2CO)c1 | 14% (inactive)
43 | C/C(=N\NC(=S)N1CCN(C2CCCCC2)CC1)c1ccccn1 | 64% (inactive)
44 | CN(C)CCOC(=O)C1(CCC2CCCCC2)CCCCC1 | 80% (active)
45 | O=c1c(Cl)cc2nc3ccccc3sc-2c1Cl | 72% (active)
46 | COc1ccc2nc(NC(=O)Nc3c(Cl)cccc3Cl)sc2c1 | 99% (active)
47 | Cc1c[nH]c2nc(C)n(-c3ccccc3)c(=N)c12 | 2% (inactive)
48 | O=C(C1=NNC(c2ccccc2)C1C(=O)c1ccccc1)c1ccccc1 (stereo not given) | 82% (active)
49 | CCOC(=O)N1CCN(C=S)CC1 | 6% (inactive)
50 | COC(=O)N(C[C@@H]1C=CCCC1)c1ccccc1I | 66% (inactive)
51 | N=c1ccc2c(c1)[nH]c1c3ccccc3[nH]c3cccc2c31 | 98% (active)
52 | CC1(C)[C@H]2CC[C@]1(C)[C@H](OC(=O)NNC(=O)O[C@@H]1C[C@@H]3CC[C@@]1(C)C3(C)C)C2 | 74% (active)
53 | N#CC1(C#N)C(C#N)(C#N)C12CCCCCC2 | 97% (active)
54 | CCOP(=O)(OCC)OC1c2[nH]ccc2-c2cc(C(=O)OC)[nH]c2C1OC (stereo not given) | 11% (inactive)
55 | O=[N+]([O-])/C(=C\c1cccs1)c1ccccc1 | 98% (active)
56 | Cc1ccccc1NC(=O)C(=O)C(C#N)c1c(Cl)cccc1Cl (stereo not given) | 15% (inactive)
57 | O=C1c2c(F)c(F)c(F)c(F)c2SC2=NCCN12 | 99% (active)
58 | CCCC(C)OC(=O)Nc1cccc(Cl)c1 (stereo not given) | 3% (inactive)
59 | Nc1nc(SCc2ccccc2)c2ncn(CCCl)c2n1 | 0% (inactive)
60 | CCCCOC(=O)c1nc(N(CC2CCCCC2)C(=O)NC)sc1NC(=O)NC | 92% (active)
